NS1 inh: inhibitors of influenza NS1 protein function; Potency, µM (titrated, usually from 46.1 µM), inactives show at the top dose activity, positive = more growth; 270,000 tested, 0.4% active; calls by dose curve; further: potency means the concentration at half of the fitted maximal effect; actives are rising curves; nearly all actives have a fitted effect of over 50% in size
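A cell-based growth assay was used: compounds that relieve NS1-induced slow growth of budding yeast raise OD600. Assay medium was yeast nitrogen base with ammonium sulphate and -URA supplement, pH 6.0, with 2% galactose.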
Pf growth 48h: inhibits P. falciparum growth in the first generation, 48 h; 310,000 tested, 5.9% active; Potency, µM (doses to about 28.7 µM), without a hit: at the top dose activity change, negative = inhibition, actives largely listed as inhibitors; AID 504832; P. falciparum luciferase growth in erythrocytes, 48 h; further: potency means the concentration at half of the fitted maximal effect; on the % scale 0 is the no-effect control and ±100 the full control effect
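Read-out is firefly luciferase luminescence from an integrated reporter in P. falciparum, so falling signal marks reduced parasite growth. Infected erythrocytes were at 2% hematocrit and 0.1% parasitemia (final) in Albumax-supplemented RPMI 1640.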
Pf growth 96h: P. falciparum growth inhibition at 96 hours | P. falciparum luciferase reporter growth, 96 h | Potency, µM (top dose mostly 28.7 µM), without a hit: at the top dose activity change, negative = inhibition, actives largely listed as inhibitors | 320,000 tested, 6.9% active | AID 504834; further: potency means the concentration at half of the fitted maximal effect; on the % scale 0 is the no-effect control and ±100 the full control effect
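Delayed-death screen, second-generation endpoint: infected erythrocytes, 2% hematocrit, 0.05% parasitemia final; 96 hours at 37 C, 5% CO2; luciferase detection reagent; luminescence decrease equals reduced growth.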
CHX counter-1: counter-screen hit for Shiga toxin inhibitors, cycloheximide; cell reporter, cycloheximide protein synthesis inhibition counterscreen; max response, %; 300,000 tested, 12% active; in the data active means max response mostly above about 13%, no sharp cut-off; inactive means mostly below about 14%; further: read at 38.3 µM for the half of the compounds with a filed dose; 0% is about no effect
Shiga inhibitor: inhibitors of Shiga toxin in Vero cells | Vero cells, Shiga toxin protein synthesis inhibition reporter | inhibition, % at 38.7 µM | 290,000 tested, 9.2% active | AID 2315; in the data active means inhibition mostly above about 28%, no sharp cut-off; inactive means mostly below about 43%; further: 0% is about no effect
Giardia FBPA inh: inhibitors of Giardia lamblia fructose-1,6-bisphosphate aldolase | 290,000 tested, 0.71% active | purified Giardia FBPA | Potency, µM (series often up to 59.6 µM), for inactives: at the highest dose activity, negative = inhibition, actives largely listed as inhibitors | A8B2U2; further: potency means the concentration at half of the fitted maximal effect; on the % scale 0 is the no-effect control and ±100 the full control effect; nearly all actives have a fitted effect of over 55% in size
Target sequence (A8B2U2 whole entry, looked up): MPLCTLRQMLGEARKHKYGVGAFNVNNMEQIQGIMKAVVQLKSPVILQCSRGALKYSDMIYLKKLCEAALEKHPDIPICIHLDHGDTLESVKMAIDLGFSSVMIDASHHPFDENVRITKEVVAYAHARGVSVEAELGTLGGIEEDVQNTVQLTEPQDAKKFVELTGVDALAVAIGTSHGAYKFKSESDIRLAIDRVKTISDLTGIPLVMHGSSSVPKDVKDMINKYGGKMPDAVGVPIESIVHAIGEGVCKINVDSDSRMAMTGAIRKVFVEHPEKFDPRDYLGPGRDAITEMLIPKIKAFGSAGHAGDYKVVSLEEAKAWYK
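40 nM FBPA preincubated 10 min at RT with compound (up to 57.5 uM final), then substrate plus GAPDH/TPI/NAD/arsenate coupling and diaphorase/resazurin added. Fluorescence read after 20 min at RT, 525/598 nm.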
CHX counter-2: affects protein synthesis reporter in cycloheximide counter-screen; Cycloheximide counterscreen, protein synthesis reporter, Shiga toxin assay; 510 tested, 3% active; Potency, µM (series often up to 38.3 µM), inactives show top-dose activity (activation), most hits filed as activators; AID 2318; shares compounds with Shiga inhibitor; calls by dose curve; further: potency means the concentration at half of the fitted maximal effect; 0% is about no effect
An asterisk follows results filed as active; i = inactive; ? = inconclusive; / = not tested or not shown; [ ] = remark or other dose. A selection: hits, their analogues and other compounds. The true share with any hit is near 21%. Unless noted, the call rests on the fitted dose curve; in most records, active means well fitted curve in the direction sought with a large enough effect; inconclusive means small, poorly fitted or top-dose-only effect, or another doubt; inactive means no such curve, though single readings can be large; an effect the other way counts as inactive or inconclusive.

SMILES	NS1 inh	Pf growth 48h	Pf growth 96h	CHX counter-1	Shiga inhibitor	Giardia FBPA inh	CHX counter-2
Cc1cccc(NC(=O)c2nc[nH]c2C(=O)N(C)Cc2ccccc2)c1	/	13%	?	/	/	/	/
COc1ccc(C)cc1N1C(=N)/C(=C2/Nc3ccccc3S2)C(c2ccccc2)C1=O (stereo unspecified)	17%	13µM*	-104%	-1	21*	-16%	-2%
Cc1cccc(N2CCN(S(=O)(=O)c3c(C(=O)N4CCCCC4)c(C)n(C)c3C)CC2)c1C	12%	?	-17%	-8	-8	/	/
CCn1c(P(C)(=O)O)nc2cc(NC(=O)c3ccccc3F)ccc21	/	34%	10%	7	32*	-22%	-1%
COc1ccc(OCc2cccc(C(=O)O)c2)cc1	-53%	4%	?	9	52*	13%	0.032µM*
O=c1c(-c2ccc(O)cc2)coc2cc(O[C@@H]3O[C@H](CO)[C@H](O)[C@H](O)[C@H]3O)ccc12	/	/	/	11	49*	1%	3%
O=C(Cn1cnc2cc([N+](=O)[O-])ccc2c1=O)NCc1ccc(Cl)cc1	5%	1%	13%	6	47*	3%	-1%
O=C(/C=C/c1ccccc1)NCCc1ccc2c(c1)OCCO2	-18%	6%	11%	8	36*	1%	-1%
O=C(NCC(=O)N(Cc1ccccc1)C(C(=O)NCC1CCCO1)c1ccccc1)c1ccco1 (stereo unspecified)	-2%	25%	11%	-4	10	/	/
CC[C@H](C)[C@@H]1NC(=O)[C@H](Cc2ccc(O)cc2)NC(=O)[C@@H](N)CSSC[C@@H](C(=O)N2CCC[C@H]2C(=O)N[C@@H](CC(C)C)C(=O)NCC(N)=O)NC(=O)[C@H](CC(N)=O)NC(=O)[C@H](CCC(N)=O)NC1=O	/	/	/	-6	8	7%	/
O=C(COC(=O)/C=C/c1cccs1)Nc1nc(-c2ccccc2)cs1	7%	-18%	?	3	46*	0%	5%
Cc1cc(C)c(NC(=O)COC(=O)C2=COCCO2)c(Cl)c1	/	-21%	8%	/	/	/	/
COc1ccc(C2=NS(=O)(=O)N(C)C(C(=O)NC3CCCCC3)=C2)cc1OC	-1%	5%	-8%	-2	6	10%	/
Cn1ccc(CC(=O)N2CCC(N3CCC(C(=O)N4CCCC4)CC3)CC2)c1	6%	27%	2%	5	4	-11%	/
O=C(NCC(=O)N1CCCC(C(F)(F)F)C1)c1ccc(Oc2ccccc2)cc1 (stereo unspecified)	?	-4%	?	20	21*	/	-1%
Cn1ncc(Cl)c1C(=O)Nc1ccc(Cl)cn1	1%	32%	27%	15	45*	2%	?
N#CC(C#N)=C(Nc1ccc(F)cc1)SCc1cccc(F)c1	-35%	?	?	-3	2	-1%	/
Cc1ccccc1OCCC(=O)OCC(=O)NC1CC1	/	-4%	-5%	/	/	/	/
CN(C)c1nc(N2CCN(c3ccc(F)cc3)CC2)c(C#N)c(=O)o1	13%	?	26%	1	-7	11%	/
Cc1nn(Cc2ccccc2)c(C)c1CCC(=O)O	6%	16%	/	11	34	6%	/
O=C(C(Sc1ccccc1)c1ccccc1)N1CCOCC1 (stereo unspecified)	8%	7%	?	-1	46*	2%	-4%
CC(C)(C)C(=O)Cn1ncc(N2CCOCC2)c(Br)c1=O	3%	16%	0%	4	26*	3%	5%
O=C(NCc1ccccc1Cl)C1CCCN1S(=O)(=O)c1ccccc1F (stereo unspecified)	1%	0%	-1%	-4	-7	6%	/
Cc1c(C(=O)Nc2nc3ccccc3[nH]2)oc2ccc(Br)cc12	0%	-16%	-102%	12	14*	17%	10µM*
Cn1c(SCC(=O)N2CCOCC2)nnc1-c1ccncc1	-2%	12%	6%	-2	-21	4%	/
SMILES	NS1 inh	Pf growth 48h	Pf growth 96h	CHX counter-1	Shiga inhibitor	Giardia FBPA inh	CHX counter-2
CCC(=O)Nc1nc(CC(=O)Nc2ccccc2OC)cs1	1%	-4%	-13%	-4	14	6%	/
O=C(Cn1nc(C(=O)O)c2ccccc2c1=O)Nc1nc(-c2ccccc2)cs1	3%	88%	113%	6	40*	1%	?
COc1ccc(NC(C)=O)cc1S(=O)(=O)N1CCN(C/C=C/c2ccccc2)CC1	/	-13%	5%	-3	-4	6%	/
O=[N+]([O-])c1ccc(-c2ccc(/C=N/Nc3nc(N4CCCC4)nc(N4CCCC4)n3)o2)cc1	/	?	?	-17	-37	4%	/
CC(C)(C)NCC(O)c1ccccc1Cl (stereo unspecified)	-6%	?	?	/	/	1%	/
COC(=O)Nc1ccc2c(c1)OCO2	14%	?	9%	12	28	-21%	/
Cc1cc(C)n(-c2cc(N3CCOCC3)ncn2)n1	-1%	9%	-28%	-2	31*	-2%	-4%
Cc1ccc(C)c(NC(=S)N(CCc2ccncc2)C(C)C)c1	/	-18%	21%	-1	-4	0%	/
OC1OC[C@@H](O)[C@@H](O)[C@@H]1O (stereo partly specified)	/	/	/	-5	-13	7%	/
Cc1c(C(=O)N2CCc3ccccc32)cnn1C	-2%	17%	7%	6	49*	4%	5%
COc1ccc(CNC(=O)C(OC(=O)c2ccco2)c2ccccc2F)cc1 (stereo unspecified)	-6%	58%	-10%	-1	40*	-9%	5%
CCOC(=O)N1CCN(C(=O)c2c(-c3ccccc3Cl)noc2C)CC1	2%	-2%	?	-2	-7	3%	/
Cc1ccc(C(=O)COC(=O)COc2ccccc2[N+](=O)[O-])s1	/	5%	12%	/	/	/	/
CSc1cccc(NC(=O)c2c(Cl)cnn2C)c1	-14%	53%	19%	14	33*	-1%	?
COc1cc2c(cc1OC)C(C)N(C(=O)c1ccc(Cl)c(S(=O)(=O)N3CCCCC3)c1)CC2 (stereo unspecified)	-14%	?	?	-2	22	-13%	/
CC(c1ccco1)N(C(=O)c1cc(Cl)cc(Cl)c1)c1ccccn1 (stereo unspecified)	-20%	-25%	?	1	24*	8%	-1%
CC(=O)c1ccc(N2CCN(S(=O)(=O)c3ccc4c(c3)CC(C)N4C(C)=O)CC2)cc1 (stereo unspecified)	7%	?	?	11	34*	/	9%
C=C1c2cccc(OC)c2O[C@H](C(=O)OCC)[C@@H]1CCC(C)C	/	/	/	10	i	-6%[89.2 µM]	/
COc1ccccc1NC(=O)CSc1nnc(CC(=O)Nc2ccccc2F)n1C	-6%	6%	2%	11	56*	6%	-2%
Cc1cc(Br)ccc1NC(=O)CNC(=O)c1cnn(C)c1	/	3%	37%	/	/	/	/
O=C(Nc1ccc(Cl)cc1)c1cc(Br)ccc1OCC(=O)N1CCOCC1	8%	-30%	5%	9	-33	/	/
